According to the supplement of paper PMC10849652:
About 8,800 targets were measured; listed, in parts, are those with a hit and a random draw of the rest. About 0.5% of all pairs of compound and target were hits. Unmarked numbers belong to inactive results.

Key:
Experiment in all cases: log2 fold change, soluble protein after heating vs DMSO (PISA); higher = thermal stabilisation; K562 lysate, 10 uM; active = over 0.2 and 3.5 SD of the protein, either way, in both replicates (recomputed)
[1] = compound: NCC(=O)Nc1ccc(-n2nc(C(F)(F)F)cc2-c2ccc3c(ccc4ccccc43)c2)cc1
Method in brief: (§1)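 Quantification was by TMTpro 16plex LC-MS/MS with equalised channel sums, applied to the supernatant after 21,000xg for 90 min. Samples were crude K562 extract at 1 mg/mL protein in PBS pH 7.4 with 1 mM MgCl2, treated with 10 μM compound for 30 min, heated for 3 min across 48°C-58°C, pooled and brought to 0.5% NP-40 at 4°C. Values are log-two fold changes in thermal stability relative to solvent controls, from duplicates.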

[2] = compound: O=C(CCCCCCC(=O)Nc1ccccc1)NO [vorinostat]
Method in brief: as §1

[3] = compound: O=C(O)c1ccc2c(c1)nc(Nc1cccc(Cl)c1)c1ccncc12 [silmitasertib]
Method in brief: as §1

[4] = compound: O=C1NC(=O)C(c2cnc3ccccn23)=C1c1cn2c3c(cc(F)cc13)CN(C(=O)N1CCCCC1)CC2
Method in brief: as §1

[5] = compound: c1cn2cc(-c3ccc4cn[nH]c4c3)nc(Nc3ccc(N4CCOCC4)cc3)c2n1 [entospletinib]
Method in brief: as §1

Sequence of UniProt Q96G46 (Q96G46 whole entry, looked up): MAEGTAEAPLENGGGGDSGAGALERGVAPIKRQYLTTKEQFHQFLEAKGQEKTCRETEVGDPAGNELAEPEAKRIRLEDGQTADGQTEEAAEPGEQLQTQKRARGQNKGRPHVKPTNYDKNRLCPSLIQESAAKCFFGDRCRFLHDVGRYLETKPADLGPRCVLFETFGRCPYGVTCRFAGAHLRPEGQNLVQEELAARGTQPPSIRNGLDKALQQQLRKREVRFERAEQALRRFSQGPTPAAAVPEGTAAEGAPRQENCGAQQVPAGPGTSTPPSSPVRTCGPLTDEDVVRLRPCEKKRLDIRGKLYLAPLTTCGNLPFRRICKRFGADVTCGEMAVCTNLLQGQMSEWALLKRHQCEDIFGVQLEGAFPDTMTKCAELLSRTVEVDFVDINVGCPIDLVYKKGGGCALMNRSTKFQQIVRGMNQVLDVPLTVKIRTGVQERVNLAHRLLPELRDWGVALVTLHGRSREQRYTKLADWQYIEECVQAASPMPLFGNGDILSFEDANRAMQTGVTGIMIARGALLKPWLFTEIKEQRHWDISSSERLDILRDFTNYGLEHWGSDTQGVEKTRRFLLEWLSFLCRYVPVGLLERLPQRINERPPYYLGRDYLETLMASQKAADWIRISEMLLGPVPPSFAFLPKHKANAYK
Sequence of UniProt Q96F86 (Q96F86 whole entry, looked up): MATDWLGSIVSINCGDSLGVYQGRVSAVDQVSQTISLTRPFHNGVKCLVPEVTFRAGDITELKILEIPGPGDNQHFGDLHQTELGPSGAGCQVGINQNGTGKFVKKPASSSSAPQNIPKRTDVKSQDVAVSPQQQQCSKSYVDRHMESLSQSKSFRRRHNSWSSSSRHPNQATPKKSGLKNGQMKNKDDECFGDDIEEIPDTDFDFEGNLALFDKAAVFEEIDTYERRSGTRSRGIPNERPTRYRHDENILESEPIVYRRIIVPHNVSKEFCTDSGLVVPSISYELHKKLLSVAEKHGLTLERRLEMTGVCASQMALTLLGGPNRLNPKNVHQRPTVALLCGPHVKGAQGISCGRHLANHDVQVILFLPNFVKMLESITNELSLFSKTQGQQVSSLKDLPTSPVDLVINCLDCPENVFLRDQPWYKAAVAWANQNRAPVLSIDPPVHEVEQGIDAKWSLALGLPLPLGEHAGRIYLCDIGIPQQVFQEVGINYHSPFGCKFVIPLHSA
Sequence of UniProt Q9NZJ0 (Q9NZJ0 whole entry, looked up): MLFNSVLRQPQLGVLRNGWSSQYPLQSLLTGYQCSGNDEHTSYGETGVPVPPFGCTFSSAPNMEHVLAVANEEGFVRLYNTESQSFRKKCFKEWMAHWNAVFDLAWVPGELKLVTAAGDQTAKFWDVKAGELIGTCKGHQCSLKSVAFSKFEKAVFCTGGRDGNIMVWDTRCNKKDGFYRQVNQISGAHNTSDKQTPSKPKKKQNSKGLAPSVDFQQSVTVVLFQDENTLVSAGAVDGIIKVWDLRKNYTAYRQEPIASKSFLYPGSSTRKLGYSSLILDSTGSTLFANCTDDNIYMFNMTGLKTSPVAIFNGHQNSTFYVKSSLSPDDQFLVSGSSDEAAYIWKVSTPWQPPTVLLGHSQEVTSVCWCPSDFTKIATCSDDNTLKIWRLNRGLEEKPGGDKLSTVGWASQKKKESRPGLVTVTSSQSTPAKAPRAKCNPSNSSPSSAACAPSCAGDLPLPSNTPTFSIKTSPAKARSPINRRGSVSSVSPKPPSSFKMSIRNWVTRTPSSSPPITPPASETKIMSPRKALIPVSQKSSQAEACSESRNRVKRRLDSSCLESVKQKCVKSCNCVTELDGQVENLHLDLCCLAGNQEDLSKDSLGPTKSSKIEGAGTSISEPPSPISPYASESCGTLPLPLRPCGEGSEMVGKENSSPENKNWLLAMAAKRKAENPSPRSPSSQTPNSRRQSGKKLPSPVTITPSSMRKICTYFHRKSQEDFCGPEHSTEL
Sequence of UniProt Q9NPA0 (Q9NPA0 whole entry, looked up): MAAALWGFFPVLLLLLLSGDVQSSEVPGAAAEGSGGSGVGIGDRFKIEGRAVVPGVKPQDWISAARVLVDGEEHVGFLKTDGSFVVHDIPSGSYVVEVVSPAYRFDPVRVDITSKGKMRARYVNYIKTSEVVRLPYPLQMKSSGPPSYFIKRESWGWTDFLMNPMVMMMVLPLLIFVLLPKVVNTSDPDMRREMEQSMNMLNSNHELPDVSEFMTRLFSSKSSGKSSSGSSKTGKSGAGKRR
Sequence of UniProt O15117 (O15117 whole entry, looked up): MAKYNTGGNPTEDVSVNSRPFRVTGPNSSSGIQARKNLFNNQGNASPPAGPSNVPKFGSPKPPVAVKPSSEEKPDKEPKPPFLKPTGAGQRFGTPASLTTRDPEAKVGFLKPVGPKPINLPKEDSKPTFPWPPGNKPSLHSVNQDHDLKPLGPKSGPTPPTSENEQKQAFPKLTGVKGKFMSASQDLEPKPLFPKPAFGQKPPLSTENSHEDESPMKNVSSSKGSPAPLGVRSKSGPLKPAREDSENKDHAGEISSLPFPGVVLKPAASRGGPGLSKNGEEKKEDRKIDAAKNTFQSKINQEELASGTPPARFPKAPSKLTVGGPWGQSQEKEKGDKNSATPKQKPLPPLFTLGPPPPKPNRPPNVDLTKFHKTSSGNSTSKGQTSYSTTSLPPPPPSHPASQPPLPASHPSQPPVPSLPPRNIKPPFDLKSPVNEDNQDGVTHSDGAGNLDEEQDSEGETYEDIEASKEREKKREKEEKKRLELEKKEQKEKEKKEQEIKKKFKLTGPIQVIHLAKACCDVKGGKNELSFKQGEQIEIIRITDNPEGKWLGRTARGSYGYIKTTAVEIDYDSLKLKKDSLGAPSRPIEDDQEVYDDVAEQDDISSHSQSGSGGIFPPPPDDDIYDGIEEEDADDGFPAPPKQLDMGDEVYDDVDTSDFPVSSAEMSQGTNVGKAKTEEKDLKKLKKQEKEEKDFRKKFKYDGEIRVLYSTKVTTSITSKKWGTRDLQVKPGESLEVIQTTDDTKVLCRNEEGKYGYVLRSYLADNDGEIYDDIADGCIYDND
Sequence of UniProt Q8N5C7 (Q8N5C7 whole entry, looked up): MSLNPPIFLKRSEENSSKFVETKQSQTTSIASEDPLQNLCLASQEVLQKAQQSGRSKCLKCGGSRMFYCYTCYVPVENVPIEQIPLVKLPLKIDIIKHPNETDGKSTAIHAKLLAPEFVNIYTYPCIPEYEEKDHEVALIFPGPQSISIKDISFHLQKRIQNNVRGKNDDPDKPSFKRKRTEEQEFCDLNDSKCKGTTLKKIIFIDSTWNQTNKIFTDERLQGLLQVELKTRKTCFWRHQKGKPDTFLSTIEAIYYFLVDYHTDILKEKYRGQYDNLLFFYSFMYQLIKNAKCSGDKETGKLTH
Sequence of UniProt P37268 (P37268 whole entry, looked up): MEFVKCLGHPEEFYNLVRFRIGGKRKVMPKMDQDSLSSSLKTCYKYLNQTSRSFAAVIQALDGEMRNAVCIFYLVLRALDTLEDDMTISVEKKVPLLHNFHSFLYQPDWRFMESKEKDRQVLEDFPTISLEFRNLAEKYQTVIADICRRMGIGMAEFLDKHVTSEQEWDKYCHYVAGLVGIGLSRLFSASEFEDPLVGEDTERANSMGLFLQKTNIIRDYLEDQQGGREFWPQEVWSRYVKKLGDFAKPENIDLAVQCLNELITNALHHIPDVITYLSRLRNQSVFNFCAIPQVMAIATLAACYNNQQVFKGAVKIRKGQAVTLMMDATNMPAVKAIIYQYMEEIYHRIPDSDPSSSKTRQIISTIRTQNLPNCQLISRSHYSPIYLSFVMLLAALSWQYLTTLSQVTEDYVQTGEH
Sequence of UniProt P57678 (P57678 whole entry, looked up): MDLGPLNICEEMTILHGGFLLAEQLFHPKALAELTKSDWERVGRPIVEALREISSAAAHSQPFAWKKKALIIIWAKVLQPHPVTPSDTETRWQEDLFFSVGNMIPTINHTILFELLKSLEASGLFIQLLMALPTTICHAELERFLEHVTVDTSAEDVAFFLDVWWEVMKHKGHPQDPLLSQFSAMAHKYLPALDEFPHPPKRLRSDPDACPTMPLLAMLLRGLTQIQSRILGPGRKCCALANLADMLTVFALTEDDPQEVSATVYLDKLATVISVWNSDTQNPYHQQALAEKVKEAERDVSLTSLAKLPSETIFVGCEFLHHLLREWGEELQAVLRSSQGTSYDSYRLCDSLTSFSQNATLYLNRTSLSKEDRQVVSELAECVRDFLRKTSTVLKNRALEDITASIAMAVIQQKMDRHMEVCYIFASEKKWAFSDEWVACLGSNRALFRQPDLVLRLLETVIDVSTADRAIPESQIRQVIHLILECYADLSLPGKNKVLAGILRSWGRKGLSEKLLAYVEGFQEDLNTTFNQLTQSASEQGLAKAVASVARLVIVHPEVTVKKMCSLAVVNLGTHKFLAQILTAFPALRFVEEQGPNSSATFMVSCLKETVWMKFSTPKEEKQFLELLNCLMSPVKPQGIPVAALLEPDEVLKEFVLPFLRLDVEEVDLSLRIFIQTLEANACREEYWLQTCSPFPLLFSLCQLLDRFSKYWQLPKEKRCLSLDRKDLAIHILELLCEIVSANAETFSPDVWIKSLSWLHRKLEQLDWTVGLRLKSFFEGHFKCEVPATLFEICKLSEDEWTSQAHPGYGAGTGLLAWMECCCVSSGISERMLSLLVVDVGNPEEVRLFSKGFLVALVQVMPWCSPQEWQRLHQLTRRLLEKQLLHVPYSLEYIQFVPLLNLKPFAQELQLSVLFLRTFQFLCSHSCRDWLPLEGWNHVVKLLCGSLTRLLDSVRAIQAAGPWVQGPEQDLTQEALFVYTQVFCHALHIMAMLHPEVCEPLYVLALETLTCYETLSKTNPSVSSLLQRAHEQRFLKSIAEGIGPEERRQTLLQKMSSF
Sequence of UniProt Q9H8W3 (Q9H8W3 whole entry, looked up): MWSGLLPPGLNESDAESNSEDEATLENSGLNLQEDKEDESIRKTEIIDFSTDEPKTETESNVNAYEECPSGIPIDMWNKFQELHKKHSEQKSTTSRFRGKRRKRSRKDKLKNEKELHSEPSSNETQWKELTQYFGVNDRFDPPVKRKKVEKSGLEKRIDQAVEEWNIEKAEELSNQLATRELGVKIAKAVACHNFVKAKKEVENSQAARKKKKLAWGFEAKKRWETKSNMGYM

| Target | log2 fold change [1] | log2 fold change [2] | log2 fold change [3] | log2 fold change [4] | log2 fold change [5] |
| --- | --- | --- | --- | --- | --- |
| EIF2AK1 (UniProt Q9BQI3) | -0.089 | -0.18 | 0.03 | -0.059 | 0.009 |
| EP400 isoform 5 (UniProt Q96L91) | -0.047 | -0.279 (active) | 0.024 | -0.025 | -0.021 |
| FYN (UniProt P06241) | -0.047 | 0.091 | -0.001 | -0.027 | 0.156 |
| EIF2B4 (UniProt Q9UI10) | 0.028 | -0.135 | 0.013 | -0.006 | -0.05 |
| EIF2B4 isoform 2 (UniProt Q9UI10) | 0.023 | -0.209 | 0.013 | -0.002 | 0.012 |
| FBXO45 (UniProt P0C2W1) | -0.013 | -0.367 (active) | 0.127 | 0.021 | -0.05 |
| GATAD2A isoform 3 (UniProt Q86YP4) | 0.023 | -0.213 (active) | -0.028 | 0.019 | -0.001 |
| GBF1 (UniProt Q92538) | -0.019 | -0.304 (active) | 0.023 | 0.043 | 0.008 |
| EPRS (UniProt P07814) | -0.01 | -0.365 (active) | 0.037 | 0.009 | 0.021 |
| DTWD1 (UniProt Q8N5C7) | 0.059 | -0.27 (active) | -0.022 | -0.028 | 0.036 |
| FTSJ1 (UniProt Q9UET6) | -0.024 | -0.326 (active) | 0.024 | 0.009 | 0.05 |
| ETFRF1 (UniProt Q6IPR1) | 0.03 | 0.24 (active) | -0.043 | 0.051 |  |
| EP300 (UniProt Q09472) | 0.018 | -0.338 (active) | 0.06 | 0.015 | -0.005 |
| GEMIN4 (UniProt P57678) | -0.025 | -0.435 (active) | 0.1 | 0.019 | 0.034 |
| FAM204A (UniProt Q9H8W3) | -0.057 | -0.211 | -0.095 | 0.044 |  |
| FBXO9 (UniProt Q9UK97) | -0.154 | -0.135 | 0.009 | -0.046 | -0.188 |
| EED, A0A5F9ZI63 | -0.022 | -0.227 (active) | 0.043 | -0.018 | 0.009 |
| FDFT1 (UniProt P37268) | -0.004 | -0.006 | 0.041 | 0.004 | 0.06 |
| FOXK1 (UniProt P85037) | 0.022 | -0.414 (active) | -0.026 | -0.048 | 0.038 |
| EXOC2 (UniProt Q96KP1) | -0.012 | -0.361 (active) | 0.031 | 0.022 | 0.024 |
| DTL (UniProt Q9NZJ0) | -0.011 | -0.165 | -0.042 | 0.052 |  |
| DUS3L (UniProt Q96G46) | 0.002 | -0.08 | 0.036 | -0.007 | 0.014 |
| EMC7 (UniProt Q9NPA0) | 0.015 | 0.085 | -0.007 | -0.018 | -0.023 |
| EDC3 (UniProt Q96F86) | 0.02 | -0.277 (active) | 0 | -0.026 | 0.013 |
| FYB1 isoform 3 (UniProt O15117) | 0.007 | 0.002 | -0.021 | 0 | -0.006 |
